In PubChem BioAssay (NCATS):
Records with an inconclusive call do not appear. Activity calls are given as the source filed them. The call rests on the fitted dose curve; in most records, active means well fitted cell-killing curve with a large enough effect; inconclusive means small, poorly fitted or top-dose-only effect; inactive means flat fitted curve, though single readings scatter.

test: qHTS of pediatric cancer cell lines to identify multiple opportunities for drug repurposing: Primary screen for BT-12 cells (AID 1347101); settings: BT-12 viability, CellTiter-Glo luminescence, 48 h; series mostly up to 57.3 µM; further: nearly all actives have a fitted effect of over 25% in size
In short: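 Cells (500-1,000/well) rested 5 h, then received compounds for 48 h; metabolically active cells were measured by CellTiter-Glo luminescence. Final concentrations spanned up to 46 µM (MIPE, 11-point) or 0.59 nM-46 µM (NPC, 8-point) in primary screens, 11-point in follow-ups.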
Potency means the concentration at half of the fitted maximal effect.

Row | SMILES | Potency
1 | Fc1cc(-c2cccc3ncc(-c4cnn(C5CCNCC5)c4)nc23)cc(F)c1CN1CCOCC1 | 27.3 µM (active)
2 | COC(=O)[C@]12CCC(C)(C)C[C@@H]1[C@@H]1C(=O)C=C3[C@@]4(C)C=C(C#N)C(=O)C(C)(C)[C@@H]4CC[C@@]3(C)[C@]1(C)CC2 | 0.968 µM (active)
3 | N#CCNC(=O)c1ccc(-c2ccnc(Nc3ccc(N4CCOCC4)cc3)n2)cc1 | 17.2 µM (active)
4 | CN(C)CCCN=c1c2ccccc2n(C)c2[nH]c(=O)n(C)c(=O)c12 | 7.69 µM (active)
5 | COc1cc2c(Oc3ccc4[nH]c(C)cc4c3F)ncnc2cc1OCCCN1CCCC1 | 24.3 µM (active)
6 | O=C(Nc1nc2cccc(-c3ccc(CN4CCS(=O)(=O)CC4)cc3)n2n1)C1CC1 | 27.3 µM (active)
7 | O=C(CCCCCCC(=O)Nc1ccc([C@H]2O[C@@H](CSc3nc(-c4ccccc4)c(-c4ccccc4)o3)C[C@@H](c3ccc(CO)cc3)O2)cc1)NO | 21.7 µM (active)
8 | NCC(=O)Nc1ccc(-n2nc(C(F)(F)F)cc2-c2ccc3c(ccc4ccccc43)c2)cc1 | 24.3 µM (active)
9 | COCCOc1ccc2c(c1)ncn2-c1ccc2cccc(N3CCC(N)CC3)c2n1 | 27.3 µM (active)
10 | Nc1nccc(Oc2ccc(NC(=O)c3c[nH]cc(-c4ccc(F)cc4)c3=O)cc2F)c1Cl | 13.7 µM (active)
11 | NC(=O)c1c(OCc2c(F)cc(Br)cc2F)nsc1NC(=O)NCCCCN1CCCC1 | 27.3 µM (active)
12 | CC1(O)CC(c2nc(-c3ccc4ccc(-c5ccccc5)nc4c3)c3c(N)nccn23)C1 (configuration not stated) | 17.2 µM (active)
